ChEMBL document CHEMBL4513216, “Probing the Open Global Health Chemical Diversity Library for Multistage-Active Starting Points for Next-Generation Antimalarials” (ACS Infect Dis, 2020)
The campaign covered roughly 69,000 compounds. About 8,600 (12%) showed an effect of 50% or more. Many of the other results were omitted from the sample, so strong results are more common in it than they were.

test system: Plasmodium berghei; assay: Screen against P. berghei liver stage (PbLuc), transformed with Luciferase, at 10uM; assay type: functional, HepG2; details: tested at 10 uM

| Structure (SMILES) | INHIBITION [%] |
| --- | --- |
| Cc1ccc(N2CC[C@H]3OCC[C@@]3(C(=O)N3CCCO3)C2)nn1 | 25.3 |
| N#Cc1ccc(OC2CCN(C(=O)c3ccc(Br)o3)CC2)nc1 | -0.532 |
| COCCN1CCc2ncnc(N(C)C)c2CC1 | 33.5 |
| CC(C)Nc1cc(N2CCC(n3cc(CCO)nn3)CC2)ncn1 | 19.3 |
| Cc1ccc2c(c1)CN(C(=O)c1cccnc1)C(CN(C)C)CO2 (configuration not stated) | 46 |
| CCO[C@H]1CN(C)C[C@@H]1NC(=O)c1cc(C)nc2c(C)cccc12 | 24.3 |
| COCCN(Cc1ccccc1Cl)c1nc(CCN)nc2ccccc12 | 47.3 |
| CCn1nc(C)c(NC(=O)c2cc(NC(=O)C3CC3)n(C)n2)c1C | 29.7 |
| CCc1nn(C)c2[nH]nc(NC(=O)c3cccnc3OC)c12 | 43.1 |
| CN1CC=C(c2noc(CCC(=O)N3CCc4ccccc4C3)n2)CC1 | 77.2 |
| CC(C)c1nnc2n1CCN(c1nn3cc(C(C)(C)C)nc3s1)C2 | -34.6 |
| COc1cc(C2CC(=O)Oc3cc(C)[nH]c(=O)c32)ccc1OCC(=O)O (configuration not stated) | 13.1 |
| CC(=O)Nn1c(C)cc(CN2CCC(c3ccncc3)CC2)c1C | 28 |
| Cc1cc(C(=O)N(C)C2CCN(C)C2)c2ccc(F)cc2n1 (configuration not stated) | 21.5 |
| COCC1CN(C(=O)c2ccnnc2)Cc2c1cnn2C (configuration not stated) | 48.3 |
| Cc1nnc(N2CCN(C(=O)NC3CC3)CC2)c(C(N)=O)c1C | 56.5 |
| COc1cc(CNC(=O)CNc2cc(Cl)ccc2OC)ccn1 | 14.4 |
| CCC(=O)N1C[C@@H](C(=O)NC)[C@H](c2ccnc(N3CCCC3)n2)C1 | 1.93 |
| CCc1nc2c(c(N3CCOCC3)n1)CCN(C(=O)N1CCCC1)CC2 | -28.4 |
| CCn1c(C2CCNCC2)nn(CCn2ccc(C)n2)c1=O | 21.1 |
| O=C(c1cc(-c2cn[nH]c2)nc2cc(F)ccc12)N1CCS(=O)(=O)CC1 | 79.9 |
| CCOC(=O)N1CCN(C(=O)c2ccc3ccn(C)c3c2)CC1 | 38.5 |

| Structure (SMILES) | INHIBITION [%] |
| --- | --- |
| CCc1nnc(NC(=O)c2ccc(C3CCCN3CC(C)C)s2)s1 (configuration not stated) | 15.9 |
| Cc1ccc([C@@H]2CN(S(=O)(=O)N(C)C)C[C@H]2N(C)C)cc1 | -11.1 |
| Cc1cnc(CC2COCCN(C(=O)CN3CCOCC3)C2)cn1 (configuration not stated) | 16.5 |
| CN(C)[C@H]1C[C@@H](Cc2cc(CO)on2)C1(C)C | -17.1 |
| O=C(NCCCn1cccn1)C1COCC(=O)N1Cc1ccccc1 (configuration not stated) | 49 |
| COc1cccc(C(=O)N2CCc3c(nc(N)[nH]c3=O)C2)c1C | 21.8 |
| Cc1ccc(CC(=O)N2CCCC(n3nc(C)cc3C)C2)cn1 (configuration not stated) | 5.03 |
| Cc1nc(C)n(C2CCCN(C(=O)c3ccnc(N(C)C)c3)C2)n1 (configuration not stated) | 14.4 |
| COc1ccc(CNC(=O)C2=NN(c3ccc(C)cc3)C(=O)CN2)cc1 | 79.5 |
| Cc1cnc(N2CCC(c3ccccc3)CC2)nc1-c1ccnn1C | 68 |
| c1cnc(-c2nn3c(CN4CCCCC4)nnc3s2)cn1 | 6.83 |
| CN(C)C(=O)CN1CCOCC2(CCN(CC3CCOCC3)CC2)C1 | 34.9 |
| COCCN(C)c1ccc(NCc2ccsc2)nc1 | 80.8 |
| CCN(CC)Cc1ccc(C(=O)N2CCN(CC(C)O)CC2)o1 (configuration not stated) | 21.5 |
| C1CCC(CO[C@@H]2CC[C@H]3[C@H]2OCCN3CC2CCOCC2)C1 | 65.6 |
| COc1cc2ccccc2cc1C(=O)N1CCCC(c2nncn2C)C1 (configuration not stated) | -8.11 |
| COc1ccc2c(c1)OCC(CNC(=O)c1cc[nH]c1C)C2 (configuration not stated) | -3.83 |
| O=C(NCCNC(=O)C1CCCCC1)NCCn1cccc1 | 18.6 |
| CNC(=O)c1ccc(NC(=O)NC(C)CCc2cccn2C)c(C)c1 (configuration not stated) | 23.7 |
| CN(c1ccncn1)C1CC2(CCN(C(=O)c3cccn3C)C2)C1 (configuration not stated) | 15.9 |
| CCc1nn(C)c(Cl)c1CN1CCC2(C1)CN(C)C(=O)O2 (configuration not stated) | -73.7 |
| O=C(CN1CCOc2ccccc2C1)NCc1cc2n(n1)CCNC2 | 21.7 |

| Structure (SMILES) | INHIBITION [%] |
| --- | --- |
| O=S(=O)(c1ccccc1)N1C[C@@H]2CCCCN(Cc3cccs3)[C@@H]2C1 | 11.8 |
| CCc1ccc(O)c(C(=O)NC2CCN(S(=O)(=O)CC)CC2)c1 | 44.2 |
| COC(=O)C1CN(Cc2ccn(-c3ccc(F)cc3)n2)CCO1 (configuration not stated) | -173 |
| CCc1noc(C2CCCCN2C(=O)c2ccc3c(c2)OCO3)n1 (configuration not stated) | 7.66 |
| CCN1C(=O)CCCC12CCCN(C(=O)c1occc1C)C2 (configuration not stated) | 23.5 |
| CC(O)CN1CCN(CCOCC(F)(F)F)CC1 (configuration not stated) | -21.2 |
| COCC(=O)N1CCN(Cn2nc(C)c(Br)c2C)CC1 | -36.4 |
| Cc1cc(C)nc(Nc2cccc(C3CCCN(S(C)(=O)=O)C3)n2)n1 (configuration not stated) | 44.8 |
| CCC(C(=O)NC1(C(N)=O)CCCC1)n1cccn1 (configuration not stated) | 55.9 |
| OCC(O)CSCc1cc(Cl)ccc1Cl (configuration not stated) | 5.41 |
| Cc1cnn(C2CN(CC(=O)N(C)Cc3ccc(C)o3)C2)c1 | 34 |
| Cc1nc(N(C)C)nc(N2CCC3(CC2)CNC(=O)O3)c1C | -12.1 |
| CCn1nc(C)c2nc(C(C)C)nc(NCCCO)c21 | -9.48 |
| CC(C)C(=O)NCCC(=O)N1CCN(c2ccccn2)CC1 | 24.1 |
| O=C(NC1CC1)c1ccc2ccc(N3CCN(CC4CC4)CC3)n2c1 | 34.9 |
| O=C(CN1CCCC1Cn1cncn1)Nc1nncs1 (configuration not stated) | -8.66 |
| CS(=O)(=O)NCc1cnc2n1CCN(Cc1ccccn1)CC2 | 41.2 |
| COc1ccc2cc(C(=O)NCCc3nc(C)no3)[nH]c2c1 | -1.79 |
| Cc1nc(CN2CCCN(Cc3nc4ccccc4o3)CC2)no1 | -24.7 |
| O=C(NC1CCC1)[C@@H]1CC[C@@H]2[C@@H](CCN2CCc2ccccc2)O1 | 42.1 |
| Cn1c(=O)oc2cc(S(=O)(=O)N3CCC(c4ccccc4)C3)c(Cl)cc21 (configuration not stated) | 55 |
| Cc1cc(Br)c2c(c1)C1(CC(=O)Nc3c1cnn3C(C)C)C(=O)N2 (configuration not stated) | -34.8 |

| Structure (SMILES) | INHIBITION [%] |
| --- | --- |
| C[C@H]1C[C@@H]2CCN(C(=O)c3ccccn3)C[C@H]2O1 | -0.813 |
| CN(C)c1nccc(C2CCCN2S(=O)(=O)c2cn(C)cn2)n1 (configuration not stated) | 12.3 |
| CC(C)OCc1ncn2c1CN(Cc1cccs1)CCC2 | 15.9 |
| CCOc1nn(CC)cc1-c1nnc(SCc2cccnc2)n1CC | 9 |
| CCn1cc2c(n1)C(COC)CN(C(=O)CCOc1ccccc1)C2 (configuration not stated) | -37.9 |
| O=C1[C@H]2CN(CC3CCOCC3)C[C@H]2CN1Cc1cccc(F)c1 | -53.6 |
| O=S(=O)(c1cccs1)N1CCN(Cc2nc(-c3ccco3)cs2)CC1 | 57.1 |
| Cc1cc(C)n(CC2CCCCN2C(=O)c2ccc3c(c2)OCO3)n1 (configuration not stated) | 5.97 |
| Cc1ncccc1O[C@H]1CCN(C(=O)c2cccs2)CC[C@@H]1O | 23.3 |
| Cn1ncc(C(=O)O)c1C(=O)Nc1nc2ccccc2s1 | 45.4 |
| Cc1[nH]c(=O)[nH]c(=O)c1CN1CCCC(CCc2c(F)cccc2F)C1 (configuration not stated) | 6.8 |
| CSc1ccccc1C(=O)NCCCN1CCc2ccccc2C1 | 5.03 |
| CN(C)CCN1CCOCC2(CCCN(C(=O)c3ccccn3)C2)C1 (configuration not stated) | 54.7 |
| COC(=O)N1CC[C@@]2(C1)[C@H](OC)CN(c1ccccc1)S2(=O)=O | 31.3 |
| Cc1ccc(C2COCCN2C(=O)c2cccc(N(C)C)c2)o1 (configuration not stated) | 32.9 |
| Cc1nccn1-c1ccc(CNC(=O)c2ccc[nH]2)cn1 | 10.5 |
| CN1CCC(Cc2noc(-c3cccc4c3OCC4)n2)CC1 | 34.5 |
| Cc1nc(CN2CCc3ncnc(-c4ccncc4)c3CC2)cs1 | 27.6 |
| CCOC1CC2(CCN(Cc3nccn3C)CC2)C1 | -11.6 |
| COc1ccccc1C1(CNc2cn[nH]c(=O)c2Cl)CC1 | -22.2 |
| Cc1noc2nc3c(c(C(=O)/N=c4\[nH]nc(C(C)C)s4)c12)CCC3 | 38 |
| CCS(=O)(=O)N1CCC2(CC1)CC1(CCN(CCOC)CC1)C(=O)N2C | 40.8 |

| Structure (SMILES) | INHIBITION [%] |
| --- | --- |
| CCN(CC)Cc1cn2c(n1)CN(Cc1c(C)noc1C)CC2 | 16.6 |
| CC1CN(C)CCN1C(=O)c1ccn(-c2cccc(Cl)c2)n1 (configuration not stated) | 10 |
| Cc1nn(C)c(C)c1C1CCCN1Cc1nc(-c2ccccn2)no1 (configuration not stated) | 11.9 |
| COc1ccc(NS(=O)(=O)c2cnc(NC(C)=O)s2)cc1 | 50.7 |
| Nc1cc2c(nn1)CCN(C(=O)CCc1ccc3c(c1)OCO3)C2 | 32.9 |
| Cc1noc(-c2cccnc2N(C)Cc2ccc([S+](C)[O-])cc2)n1 (configuration not stated) | 79.9 |
| CN(Cc1cc[nH]n1)C(=O)c1cn(Cc2c(F)cccc2F)nn1 | 19.3 |
| CN(CCOc1ccc(Cl)cc1)Cc1ccc(S(=O)(=O)N(C)C)o1 | 51 |
| COc1ccc(-c2cc(C(=O)NCCCn3ccnc3C)n(C)n2)cc1 | 18.3 |
| CN(C)C(=O)c1cccc(CNc2ccc(C#N)cn2)c1 | 73.8 |
| Cc1cccc(C)c1NC(=O)c1cc(S(N)(=O)=O)c(C)o1 | 52.7 |
| c1cc(CO[C@H]2CC[C@H]3[C@H]2OCCN3Cc2nccs2)ccn1 | 84.7 |
| Cc1cc(C2CCC2)nc(N2CCC3(CCNC(=O)CC3)CC2)n1 | -32.5 |
| O=C(NCCCn1ccnc1)C1CCC(=O)N1Cc1cccs1 (configuration not stated) | 13.9 |
| CN1C(=O)CC(c2cnn(C)c2)C12CCN(C(=O)c1ccno1)CC2 (configuration not stated) | 14.8 |
| Cc1cn2c(=O)c(-c3ccnc(N(C)C4CCCCC4)n3)cnc2s1 | 90.1 |
| N#Cc1cccc(CN2CC[C@@H]3CN(c4ncccn4)CCO[C@@H]3C2)c1 | 56.4 |
| Cc1ccc(C(=O)NS(C)(=O)=O)cc1S(C)(=O)=O | 1.79 |
| O=C(C1CCCCO1)N1CCc2ncnc(NCCO)c2CC1 (configuration not stated) | 25.8 |
